According to the supplement of paper PMC10849652:
About 7,900 targets were measured; listed, in parts, are those with a hit and a random draw of the rest. About 0.6% of all pairs of compound and target were hits.

Key:
Experiment in all cases: log2 fold change, soluble protein after heating vs DMSO (PISA); higher = thermal stabilisation; K562 cells, 10 uM, 30 min; active = over 0.2 and 3.5 SD of the protein, either way, in both replicates (recomputed)
erlotinib = compound: C#Cc1cccc(Nc2ncnc3cc(OCCOC)c(OCCOC)cc23)c1 [erlotinib]
Summary of the method: (§1)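 K562 cells at 2×10^6 cells/mL were treated with 10 μM compound for 30 min. Aliquots were heated for 3 min across 48°C-58°C, pooled, and extracted in PBS with 0.5% NP-40 at 4°C; soluble protein was the supernatant after 21,000xg for 90 min. Soluble protein was quantified by TMTpro 16plex LC-MS/MS with channel sums equalised, and reported as log2 fold change in thermal stability against DMSO controls, with values from duplicates.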

[1] = compound: C/C(=N\NC(=O)C1=CC(=CC=C1)S(=O)(=O)N2CCOCC2)/C3=C(C=CC(=C3)Cl)O
Summary of the method: as §1

[2] = compound: C1=CC(=C(C=C1Cl)C2=NC3=NC=CN=C3C(=N2)NC4=CC=NC=C4)F
Summary of the method: as §1

[3] = compound: C1=CC(=CC=C1C2=NC3=C(N2)C=C(C=C3)C(=O)N)OC4=CC=C(C=C4)Cl
Summary of the method: as §1

[4] = compound: C1=CC2=C(C=CC(=C2)/C=C\3/C(=O)NC(=NCC4=CC=CS4)S3)N=C1
Summary of the method: as §1

[5] = compound: C1=CC2=NC=CN=C2C=C1/C=C/3\C(=O)NC(=O)S3
Summary of the method: as §1

[6] = compound: C1=CC=C(C=C1)C2=NC(=C(N2)C3=CC=NC=C3)C4=CC(=C(C=C4)Cl)O
Summary of the method: as §1

[7] = compound: C1=CC=C2C(=C1)C3=NNC4=CC=CC(=C43)C2=O
Summary of the method: as §1

[8] = compound: C1CCN(C1)C(=O)NC2=CC=CC(=C2)NC3=NC=C(C(=N3)NCCC4=CN=CN4)Br
Summary of the method: as §1

[9] = compound: C1CN(CCC1(CC2=CC=C(C=C2)Cl)N)C3=NC=NC4=C3C=CN4
Summary of the method: as §1

IRAK-1-4 Inhibitor I = compound: C1COCCN1CCN2C3=CC=CC=C3N=C2NC(=O)C4=CC(=CC=C4)[N+](=O)[O-] [IRAK-1-4 Inhibitor I]
Summary of the method: as §1

ibrutinib = compound: C=CC(=O)N1CCC[C@@H](n2nc(-c3ccc(Oc4ccccc4)cc3)c3c(N)ncnc32)C1 [ibrutinib]
Summary of the method: as §1

[10] = compound: CC(=O)c1cnc2ccc(-c3cc(Cl)c(O)c(Cl)c3)nc2c1N[C@H]1CC[C@H](CN(C)C)CC1
Summary of the method: as §1

ralimetinib = compound: CC(C)(C)Cn1c(N)nc2ccc(-c3[nH]c(C(C)(C)C)nc3-c3ccc(F)cc3)nc21 [ralimetinib]
Summary of the method: as §1

[11] = compound: CC(C)(O)CC(=O)NCCn1ccc2ncnc(Nc3ccc(Oc4cccc(C(F)(F)F)c4)c(Cl)c3)c21
Summary of the method: as §1

[12] = compound: CC(C)C1=C2N=C(C=C(N2N=C1)NCC3=CC=CC=C3)NCCCCCCN
Summary of the method: as §1

[13] = compound: CC(C)C[C@@H](C=O)NC(=O)[C@H](CC(C)C)NC(=O)[C@H](CC(C)C)NC(=O)OCc1ccccc1
Summary of the method: as §1

pinometostat = compound: CC(C)N(C[C@H]1O[C@@H](n2cnc3c(N)ncnc32)[C@H](O)[C@@H]1O)[C@H]1C[C@@H](CCc2nc3cc(C(C)(C)C)ccc3[nH]2)C1 [pinometostat]
Summary of the method: as §1

[14] = compound: CC1=C(C(CC(=O)N1)C2=CC=C(C=C2)C(F)(F)F)C(=O)NC3=C(C=C4C(=C3)C=NN4)F
Summary of the method: as §1

[15] = compound: CC1=C(C2=C(C=C1)C(=O)C3=CC=CC=C3N2CCCN)C
Summary of the method: as §1

Measured: log2 fold change

TARBP1 (UniProt Q13395)
inactive: erlotinib 0.015 | [1] 0.062 | [2] 0.023 | [3] 0.027 | [4] -0.091 | [5] 0.065 | [6] -0.022 | [7] 0.012 | [8] -0.085 | [9] 0.019 | IRAK-1-4 Inhibitor I 0.062 | ibrutinib -0.007 | [10] -0.01 | ralimetinib 0.003 | [11] -0.074 | [12] -0.066 | [13] 0.009 | pinometostat 0.041 | [14] 0.04 | [15] 0.184

SURF2 (UniProt Q15527)
Chain of UniProt Q15527 (Q15527 whole entry, looked up): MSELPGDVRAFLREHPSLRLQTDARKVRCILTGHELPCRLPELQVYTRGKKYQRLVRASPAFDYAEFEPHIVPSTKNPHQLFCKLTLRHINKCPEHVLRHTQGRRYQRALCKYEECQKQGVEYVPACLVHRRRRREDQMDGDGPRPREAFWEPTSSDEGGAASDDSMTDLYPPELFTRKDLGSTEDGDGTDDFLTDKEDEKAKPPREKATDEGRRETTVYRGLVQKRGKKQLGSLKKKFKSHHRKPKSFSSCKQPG
inactive: erlotinib 0.021 | [1] -0.067 | [2] 0.039 | [3] -0.03 | [4] -0.068 | [5] 0.113 | [6] -0.057 | [7] 0.027 | [8] -0.043 | [9] 0.009 | IRAK-1-4 Inhibitor I 0.071 | ibrutinib 0.004 | [10] -0.043 | ralimetinib -0.117 | [11] -0.014 | [12] 0.131 | [13] 0.022 | pinometostat 0.01 | [14] -0.036
active: [15] -0.238

SRP72 (UniProt O76094)
active: [15] -0.547
inactive: erlotinib 0.044 | [1] 0.105 | [2] -0.072 | [3] -0.054 | [4] 0.066 | [5] 0.001 | [6] 0.005 | [7] -0.052 | [8] -0.005 | [9] -0.194 | IRAK-1-4 Inhibitor I -0.119 | ibrutinib -0.03 | [10] -0.025 | ralimetinib 0.104 | [11] -0.121 | [12] -0.275 | [13] 0.062 | pinometostat 0.205 | [14] -0.026

TARS2 (UniProt Q9BW92)
inactive: erlotinib 0.042 | [2] 0.021 | [3] 0.003 | [4] 0.086 | [5] 0.038 | [6] -0.03 | [7] 0.003 | [8] 0.001 | [9] -0.058 | IRAK-1-4 Inhibitor I -0.076 | ibrutinib -0.043 | [10] 0.009 | ralimetinib -0.029 | [11] -0.078 | [13] 0.069 | pinometostat -0.022 | [14] 0.036 | [15] 0.054
active: [1] -0.721 | [12] -0.219

SNRPB2 (UniProt P08579)
Chain of UniProt P08579 (P08579 whole entry, looked up): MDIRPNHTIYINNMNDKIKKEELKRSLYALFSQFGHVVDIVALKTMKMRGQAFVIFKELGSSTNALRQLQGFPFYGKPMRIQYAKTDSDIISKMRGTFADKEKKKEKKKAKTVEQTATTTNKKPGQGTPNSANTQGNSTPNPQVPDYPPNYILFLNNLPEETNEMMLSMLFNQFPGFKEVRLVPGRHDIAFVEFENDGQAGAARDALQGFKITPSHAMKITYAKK
active: [12] 0.213
inactive: erlotinib -0.032 | [1] -0.056 | [2] -0.01 | [3] -0.019 | [4] -0.034 | [5] 0.042 | [6] -0.054 | [7] -0.015 | [8] 0.057 | [9] -0.026 | IRAK-1-4 Inhibitor I 0.067 | ibrutinib 0.074 | [10] 0.089 | ralimetinib -0.015 | [11] 0.037 | [13] 0.037 | pinometostat 0 | [14] -0.012 | [15] 0.036

SRSF10 (UniProt O75494)
Chain of UniProt O75494 (O75494 whole entry, looked up): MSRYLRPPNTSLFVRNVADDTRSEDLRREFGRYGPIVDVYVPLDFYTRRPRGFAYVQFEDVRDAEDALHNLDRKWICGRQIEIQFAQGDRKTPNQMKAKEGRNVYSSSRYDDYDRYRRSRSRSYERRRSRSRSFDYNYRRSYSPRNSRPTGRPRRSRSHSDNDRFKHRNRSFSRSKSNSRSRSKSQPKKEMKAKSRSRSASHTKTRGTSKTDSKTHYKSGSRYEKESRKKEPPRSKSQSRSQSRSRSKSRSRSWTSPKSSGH
inactive: erlotinib 0.004 | [1] -0.284 | [3] 0.035 | [4] -0.044 | [5] 0.048 | [6] -0.148 | [7] -0.022 | [8] 0.063 | [9] -0.135 | IRAK-1-4 Inhibitor I -0.179 | ibrutinib 0.07 | [10] -0.047 | ralimetinib 0.185 | [11] 0.218 | [12] 0.002 | [13] 0.102 | pinometostat 0.418 | [14] 0.205 | [15] -0.396
active: [2] -0.701

SPAST (UniProt Q9UBP0)
inactive: erlotinib 0.139 | [1] 0.129 | [2] 0.032 | [3] -0.046 | [4] 0.06 | [5] 0.028 | [6] 0.007 | [7] 0.064 | [8] -0.048 | [9] -0.004 | IRAK-1-4 Inhibitor I 0.054 | ibrutinib -0.015 | [10] -0.073 | ralimetinib 0.015 | [11] -0.157 | [12] -0.063 | [13] 0.013 | pinometostat 0.002 | [14] -0.019 | [15] 0.114

TAOK3 (UniProt Q9H2K8)
Chain of UniProt Q9H2K8 (Q9H2K8 whole entry, looked up): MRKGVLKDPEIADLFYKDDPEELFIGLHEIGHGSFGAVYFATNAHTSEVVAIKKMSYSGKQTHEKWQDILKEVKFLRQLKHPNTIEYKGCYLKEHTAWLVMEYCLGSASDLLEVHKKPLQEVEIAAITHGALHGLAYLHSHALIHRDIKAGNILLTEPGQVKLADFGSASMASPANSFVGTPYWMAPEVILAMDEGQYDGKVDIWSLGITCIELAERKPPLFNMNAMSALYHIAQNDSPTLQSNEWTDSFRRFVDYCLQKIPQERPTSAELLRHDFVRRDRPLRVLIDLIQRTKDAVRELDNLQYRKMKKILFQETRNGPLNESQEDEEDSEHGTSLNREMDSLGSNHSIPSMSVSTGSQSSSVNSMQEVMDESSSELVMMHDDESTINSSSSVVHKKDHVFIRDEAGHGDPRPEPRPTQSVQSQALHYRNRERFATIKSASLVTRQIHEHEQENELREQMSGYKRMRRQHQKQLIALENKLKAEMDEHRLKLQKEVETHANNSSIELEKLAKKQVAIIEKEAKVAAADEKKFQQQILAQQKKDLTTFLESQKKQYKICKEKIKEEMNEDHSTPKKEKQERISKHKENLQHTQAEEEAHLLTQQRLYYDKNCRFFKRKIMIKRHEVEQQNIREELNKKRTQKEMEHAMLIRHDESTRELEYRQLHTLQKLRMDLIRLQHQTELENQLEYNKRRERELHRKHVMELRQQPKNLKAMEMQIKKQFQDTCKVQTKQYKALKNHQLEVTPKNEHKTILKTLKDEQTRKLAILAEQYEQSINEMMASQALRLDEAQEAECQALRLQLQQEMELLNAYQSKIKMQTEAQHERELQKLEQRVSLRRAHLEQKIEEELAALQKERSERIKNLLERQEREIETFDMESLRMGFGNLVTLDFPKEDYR
inactive: erlotinib -0.017 | [1] 0.08 | [2] 0.009 | [3] 0.037 | [4] 0.02 | [5] 0.018 | [6] 0.018 | [7] -0.007 | [8] -0.044 | [9] 0.007 | IRAK-1-4 Inhibitor I 0.007 | ibrutinib 0.002 | ralimetinib 0.009 | [11] -0.011 | [12] 0.007 | [13] 0.033 | pinometostat 0.012 | [14] 0.003 | [15] 0.035
active: [10] -0.48

TJP2 isoform 7 (UniProt Q9UDY2)
Chain of UniProt Q9UDY2 (Q9UDY2 whole entry, looked up): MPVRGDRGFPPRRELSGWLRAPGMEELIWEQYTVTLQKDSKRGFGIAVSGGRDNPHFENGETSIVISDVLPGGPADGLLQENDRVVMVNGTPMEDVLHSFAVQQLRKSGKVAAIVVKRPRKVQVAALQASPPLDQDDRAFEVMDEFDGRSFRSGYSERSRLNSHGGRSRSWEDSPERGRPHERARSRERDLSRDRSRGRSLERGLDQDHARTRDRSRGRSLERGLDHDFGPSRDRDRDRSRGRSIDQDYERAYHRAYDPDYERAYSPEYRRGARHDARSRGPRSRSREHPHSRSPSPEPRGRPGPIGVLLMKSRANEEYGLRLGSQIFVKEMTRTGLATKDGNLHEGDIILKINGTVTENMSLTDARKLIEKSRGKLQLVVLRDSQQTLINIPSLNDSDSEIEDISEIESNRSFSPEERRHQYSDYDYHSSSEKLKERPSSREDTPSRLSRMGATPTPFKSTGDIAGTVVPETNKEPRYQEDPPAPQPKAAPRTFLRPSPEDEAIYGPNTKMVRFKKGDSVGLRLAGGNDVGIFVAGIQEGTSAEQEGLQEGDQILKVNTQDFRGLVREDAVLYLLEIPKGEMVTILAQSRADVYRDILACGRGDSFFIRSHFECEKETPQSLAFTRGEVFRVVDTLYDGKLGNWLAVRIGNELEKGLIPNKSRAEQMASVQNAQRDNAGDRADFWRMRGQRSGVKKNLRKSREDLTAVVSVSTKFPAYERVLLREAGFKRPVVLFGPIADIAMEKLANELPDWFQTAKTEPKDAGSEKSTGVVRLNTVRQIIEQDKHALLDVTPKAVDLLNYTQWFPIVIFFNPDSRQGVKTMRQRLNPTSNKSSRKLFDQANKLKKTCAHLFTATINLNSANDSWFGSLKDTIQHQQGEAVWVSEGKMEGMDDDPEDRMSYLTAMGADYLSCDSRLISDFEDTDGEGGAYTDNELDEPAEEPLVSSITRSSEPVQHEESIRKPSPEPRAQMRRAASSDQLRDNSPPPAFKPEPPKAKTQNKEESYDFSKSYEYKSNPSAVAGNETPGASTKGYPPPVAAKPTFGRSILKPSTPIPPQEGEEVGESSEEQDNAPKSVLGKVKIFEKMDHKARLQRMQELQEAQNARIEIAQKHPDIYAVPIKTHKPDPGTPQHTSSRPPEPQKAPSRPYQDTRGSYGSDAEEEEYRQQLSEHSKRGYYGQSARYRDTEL
active: [10] -0.437
inactive: erlotinib 0.116 | [1] 0.06 | [2] -0.042 | [3] 0.006 | [4] 0.029 | [5] -0.201 | [6] 0.008 | [7] -0.006 | [8] -0.08 | [9] 0.001 | IRAK-1-4 Inhibitor I 0.004 | ibrutinib -0.004 | ralimetinib 0.032 | [11] -0.061 | [12] -0.107 | [13] 0.068 | pinometostat 0.003 | [14] 0.017 | [15] 0.05

SPART (UniProt Q8N0X7)
inactive: erlotinib 0.024 | [1] 0.008 | [2] 0.057 | [3] 0.008 | [4] 0.07 | [5] 0.002 | [6] -0.008 | [7] -0.014 | [8] -0.033 | [9] -0.055 | IRAK-1-4 Inhibitor I 0.008 | ibrutinib -0.033 | [10] -0.084 | ralimetinib 0.02 | [11] -0.058 | [12] -0.056 | [13] -0.011 | pinometostat 0.034 | [14] -0.04 | [15] 0.128

SLC6A6 (UniProt P31641)
Chain of UniProt P31641 (P31641 whole entry, looked up): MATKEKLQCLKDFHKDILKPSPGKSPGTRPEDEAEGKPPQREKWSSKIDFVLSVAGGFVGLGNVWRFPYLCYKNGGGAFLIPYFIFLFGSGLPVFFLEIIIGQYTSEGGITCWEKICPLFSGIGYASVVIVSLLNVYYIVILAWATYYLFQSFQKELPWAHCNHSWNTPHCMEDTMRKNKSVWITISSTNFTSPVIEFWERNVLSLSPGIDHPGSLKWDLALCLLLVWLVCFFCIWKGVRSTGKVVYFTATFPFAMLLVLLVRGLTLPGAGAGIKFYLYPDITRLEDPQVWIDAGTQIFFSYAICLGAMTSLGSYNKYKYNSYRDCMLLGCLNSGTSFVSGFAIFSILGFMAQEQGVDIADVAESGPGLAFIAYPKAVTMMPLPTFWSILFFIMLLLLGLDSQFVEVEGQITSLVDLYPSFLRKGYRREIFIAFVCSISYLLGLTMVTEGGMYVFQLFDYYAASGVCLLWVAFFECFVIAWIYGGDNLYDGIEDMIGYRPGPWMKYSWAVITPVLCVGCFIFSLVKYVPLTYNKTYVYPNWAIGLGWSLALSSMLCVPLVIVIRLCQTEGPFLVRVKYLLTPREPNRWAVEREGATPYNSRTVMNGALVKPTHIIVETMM
inactive: erlotinib 0.001 | [1] 0.013 | [2] 0.123 | [3] -0.005 | [4] 0.003 | [5] 0.055 | [6] 0.007 | [7] -0.054 | [8] 0.087 | [9] 0.083 | IRAK-1-4 Inhibitor I -0.025 | ibrutinib 0.036 | [10] -0.045 | ralimetinib -0.186 | [11] -0.033 | [12] 0.107 | [13] 0.101 | pinometostat -0.071 | [14] -0.025 | [15] -0.181

SQSTM1 (UniProt Q13501)
Chain of UniProt Q13501 (Q13501 whole entry, looked up): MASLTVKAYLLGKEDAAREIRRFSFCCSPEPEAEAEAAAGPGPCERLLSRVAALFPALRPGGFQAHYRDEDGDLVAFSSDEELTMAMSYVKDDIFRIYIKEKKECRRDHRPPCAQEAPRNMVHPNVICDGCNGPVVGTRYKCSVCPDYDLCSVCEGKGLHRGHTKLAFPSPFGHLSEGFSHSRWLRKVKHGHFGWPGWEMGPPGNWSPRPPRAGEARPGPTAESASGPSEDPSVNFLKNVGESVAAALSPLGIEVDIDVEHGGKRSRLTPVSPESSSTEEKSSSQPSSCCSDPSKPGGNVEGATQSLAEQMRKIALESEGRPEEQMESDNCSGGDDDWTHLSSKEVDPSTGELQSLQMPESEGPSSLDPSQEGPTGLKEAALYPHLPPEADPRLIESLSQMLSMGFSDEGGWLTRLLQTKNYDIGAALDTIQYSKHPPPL
inactive: erlotinib -0.058 | [1] -0.008 | [2] 0.101 | [3] 0.037 | [4] -0.017 | [5] 0.108 | [6] -0.004 | [7] 0.02 | [8] -0.135 | [9] -0.045 | IRAK-1-4 Inhibitor I -0.006 | ibrutinib 0.012 | ralimetinib -0.026 | [11] 0.058 | [12] -0.118 | [13] 0.039 | pinometostat 0.048 | [14] 0.077 | [15] -0.079
active: [10] -0.298

SRFBP1 (UniProt Q8NEF9)
Chain of UniProt Q8NEF9 (Q8NEF9 whole entry, looked up): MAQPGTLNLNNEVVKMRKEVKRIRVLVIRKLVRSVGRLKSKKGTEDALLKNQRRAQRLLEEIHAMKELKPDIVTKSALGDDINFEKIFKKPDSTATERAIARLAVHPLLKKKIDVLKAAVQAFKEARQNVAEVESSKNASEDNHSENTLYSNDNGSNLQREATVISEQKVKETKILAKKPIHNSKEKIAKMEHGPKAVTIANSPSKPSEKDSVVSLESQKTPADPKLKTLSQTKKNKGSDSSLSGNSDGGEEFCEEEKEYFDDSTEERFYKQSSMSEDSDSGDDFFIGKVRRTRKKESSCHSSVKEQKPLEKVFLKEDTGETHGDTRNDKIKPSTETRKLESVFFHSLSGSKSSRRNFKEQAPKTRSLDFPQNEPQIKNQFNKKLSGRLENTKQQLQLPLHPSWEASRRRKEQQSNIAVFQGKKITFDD
inactive: erlotinib -0.256 | [1] -0.082 | [2] -0.114 | [3] 0.039 | [4] -0.03 | [5] 0.104 | [6] -0.08 | [7] 0.082 | [8] 0.069 | [9] -0.065 | IRAK-1-4 Inhibitor I -0.081 | ibrutinib -0.037 | [10] -0.099 | ralimetinib -0.022 | [11] 0.091 | [12] 0.137 | [13] 0.25 | pinometostat 0.018 | [14] 0.21 | [15] 0.023

SUN2 (UniProt Q9UH99)
inactive: erlotinib -0.067 | [1] 0.023 | [2] -0.031 | [3] -0.004 | [4] -0.012 | [5] 0.02 | [6] 0.005 | [7] -0.087 | [8] -0.038 | [9] -0.017 | IRAK-1-4 Inhibitor I -0.04 | ibrutinib 0.056 | [10] -0.044 | ralimetinib 0.072 | [11] -0.119 | [13] 0.041 | pinometostat 0.027 | [14] 0.043 | [15] -0.117
active: [12] -0.211

STX7 (UniProt O15400)
Chain of UniProt O15400 (O15400 whole entry, looked up): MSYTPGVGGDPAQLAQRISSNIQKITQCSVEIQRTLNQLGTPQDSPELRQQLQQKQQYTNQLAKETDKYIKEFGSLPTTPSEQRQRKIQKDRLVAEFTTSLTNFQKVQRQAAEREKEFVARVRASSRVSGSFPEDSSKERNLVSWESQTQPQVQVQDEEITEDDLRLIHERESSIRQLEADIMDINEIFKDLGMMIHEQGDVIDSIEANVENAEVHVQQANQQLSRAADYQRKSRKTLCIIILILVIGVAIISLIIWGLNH
inactive: erlotinib 0.02 | [1] -0.029 | [2] 0.02 | [3] 0.021 | [4] -0.02 | [5] 0.02 | [6] -0.009 | [7] -0.007 | [8] 0 | [9] 0.056 | IRAK-1-4 Inhibitor I -0.01 | ibrutinib 0.024 | [10] 0.011 | ralimetinib -0.039 | [11] 0.012 | [12] -0.087 | [13] -0.009 | pinometostat -0.109 | [14] 0 | [15] 0.017

SLC30A7 (UniProt Q8NEW0)
Chain of UniProt Q8NEW0 (Q8NEW0 whole entry, looked up): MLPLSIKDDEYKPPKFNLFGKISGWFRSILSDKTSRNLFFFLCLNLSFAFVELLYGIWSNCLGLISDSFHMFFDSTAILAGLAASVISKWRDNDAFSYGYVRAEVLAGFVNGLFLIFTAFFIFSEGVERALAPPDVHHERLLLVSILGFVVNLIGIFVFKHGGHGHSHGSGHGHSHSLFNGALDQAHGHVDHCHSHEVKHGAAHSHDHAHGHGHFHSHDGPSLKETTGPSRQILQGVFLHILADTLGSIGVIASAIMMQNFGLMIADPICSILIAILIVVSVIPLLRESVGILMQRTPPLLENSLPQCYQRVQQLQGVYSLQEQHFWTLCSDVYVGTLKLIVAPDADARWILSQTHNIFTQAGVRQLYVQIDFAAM
inactive: erlotinib -0.004 | [1] 0.175 | [2] 0.062 | [3] 0.006 | [4] -0.086 | [5] 0.077 | [6] 0.109 | [7] 0.004 | [8] 0.016 | [9] 0.132 | IRAK-1-4 Inhibitor I 0.035 | ibrutinib 0.063 | [10] 0.032 | ralimetinib -0.098 | [11] -0.075 | [12] -0.186 | [13] 0.011 | pinometostat -0.007 | [14] -0.058 | [15] 0.06
